This passage reports Potency, activity change, negative = viability loss and outcome results from PubChem BioAssay (NCATS).

Assay [1] addresses Calcium and integrin-binding protein 1 (Homo sapiens) (UniProt Q99828). In words: Primary qHTS for Identification of Calcium Integrin Binding Protein 1 (CIB1) Competitor (AID 1508620).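 Note: GST tagged CIB1 binding a fluorescein labelled alphaIIb integrin peptide tracer; top concentration of the series differs between compounds.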 In outline: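 Fluorescence polarization competition: CIB1-GST (1 uM final) preincubated with compound 15 min at room temperature, then FITC-labeled alphaIIb peptide (100 nM final) added for another 15 min. Polarization read at Ex 480/Em 540.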

A short description of assay [2]: Primary qHTS for inhibitors of nuclear receptor binding SET domain protein 2 (NSD2) in an isogenic RCH-ACV NSD2 p.E1099K mutant (9B) (AID 1645876). Note: nearly all actives have a fitted effect of over 70% in size. Note: potency is the fitted concentration of half-maximal effect.

Records with an inconclusive call do not appear. Entries that show only a call come without a potency. A number with no mark means an inactive call. Active and inactive are the calls of the source. Calls come from the whole dose curve; as a rule, active = well fitted inhibition curve with a large enough effect; inconclusive = small, poorly fitted or top-dose-only effect; inactive = flat fitted curve, though single readings scatter.

Chain of Calcium and integrin-binding protein 1 (Homo sapiens) (Q99828 whole entry, looked up): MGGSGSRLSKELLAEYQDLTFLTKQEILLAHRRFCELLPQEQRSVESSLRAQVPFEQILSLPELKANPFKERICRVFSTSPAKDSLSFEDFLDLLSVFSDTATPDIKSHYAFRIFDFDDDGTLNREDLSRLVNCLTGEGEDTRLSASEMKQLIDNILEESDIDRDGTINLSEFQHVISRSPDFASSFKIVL

In the case of `Cc1cn(C2C=CC(CO)O2)c(=O)[nH]c1=O` (configuration not stated), the Potency entry in assay [1] and in assay [2] was “inactive” each time.

Take `NC(=O)[C@H]1CCS[C@@H]2C[C@]3(CCCN3C(=O)Cc3ccc(NC(=O)COc4ccc(Cl)cc4Cl)cc3)C(=O)N12`: the Potency result in assay [1] is “inactive”. In addition, the Potency in assay [2] is 7.42 µM (active).

As to `CC1(C)CC[C@]2(CO[C@@H]3O[C@H](CO)[C@@H](O)[C@H](O)[C@H]3O)[C@@H](O)C[C@]3(C)C(=CCC4[C@@]5(C)CC[C@H](O[C@@H]6O[C@H](CO[C@@H]7O[C@H](CO[C@@H]8OC[C@@H](O)[C@H](O)[C@H]8O)[C@@H](O)[C@H](O)[C@H]7O)[C@@H](O)[C@H](O)[C@H]6O)C(C)(C)C5CC[C@]43C)[C@@H]2C1` (some centres not stated), in assay [1], the Potency entry was “inactive”. Besides, in assay [2], the activity change, negative = viability loss was -11.3% [at 9.23 µM].

With `CC(=O)OC1CC2C3(C)CCC(OC(=O)CC(=O)O)C(C)(C)C3CCC2(C)C2(C)CCC(C3(C)CCC(=O)O3)C12` (configuration not stated), the Potency result in assay [1] and in assay [2] was “inactive” each time.

Turning to `C=C[C@H]1[C@H](O[C@@H]2O[C@H](CO)[C@@H](O)[C@H](O)[C@H]2O)OC=C(C(=O)OC)[C@H]1C[C@@H]1c2cc(O)c(O)cc2CCN1C(C)=O`, the Potency entry in assay [1] and in assay [2] was “inactive” in each case.

On to `CC(=O)O[C@H]1[C@H](O[C@H]2[C@@H]3C=CO[C@@H](O[C@@H]4O[C@H](CO)[C@@H](O)[C@H](O)[C@H]4O)[C@@H]3[C@@]3(CO)O[C@@H]23)O[C@@H](C)[C@H](OC(=O)/C=C/c2ccccc2)[C@H]1OC(=O)/C=C/c1ccccc1`, for which the Potency entry in assay [1] was “inactive”. Besides, the outcome in assay [2] is “inactive [at 9.23 µM]”.

Consider `C=CC1C(OC2OC(CO)C(O)C(O)C2O)OC=C2C(=O)N3C(C(=O)O)Cc4c([nH]c5ccccc45)C3CC21` (configuration not stated), for which the Potency result in assay [1] and in assay [2] was “inactive” throughout.

With `CC(C)=CCC[C@](C)(O[C@@H]1O[C@H](CO[C@@H]2O[C@H](CO)[C@@H](O)[C@H](O)[C@H]2O)[C@@H](O)[C@H](O)[C@H]1O)C1CC[C@]2(C)[C@@H]1[C@H](O)CC1[C@@]3(C)CC[C@H](O[C@@H]4O[C@H](CO)[C@@H](O)[C@H](O)[C@H]4O[C@@H]4O[C@H](CO)[C@@H](O)[C@H](O)[C@H]4O)C(C)(C)[C@@H]3CC[C@]12C` (some centres not stated), the Potency entry in assay [1] was “inactive”. Further, the activity change, negative = viability loss in assay [2] was -10.6% [at 9.23 µM].

As to `CCC1C(=O)N(C)c2cnc(Nc3ccc(C(=O)NC4CCC(N5CCN(CC6CC6)CC5)CC4)cc3OC)nc2N1C(C)C` (configuration not stated), in assay [1], the Potency result is “inactive”. For the same compound, the Potency in assay [2] is 0.0183 µM (active).

With `O=C(OCC1=CC(O)C2C=CO[C@@H](O[C@@H]3O[C@H](CO)[C@@H](O)[C@H](O)[C@H]3O)C12)c1ccccc1` (some centres not stated), the Potency entry in assay [1] and in assay [2] was “inactive” each time.

With `COC(=O)c1ccnc(-c2cc(C(=O)NCCc3ccccc3)ccn2)c1`, the Potency result in assay [1] and in assay [2] was “inactive” each time.

Consider `CC1=C(C(=O)O)/C(=C\CO[C@@H]2O[C@H](CO)[C@@H](O)[C@H](O)[C@H]2O)C(OC(=O)/C=C/c2ccc(O)cc2)C1` (some centres not stated), for which the Potency entry in assay [1] and in assay [2] was “inactive” each time.

As for `CN=C(N)NCCCCC/C=C(/C)CC(C)C1OC(=O)C(C)C(O)/C=C/C(C)C(O)CC(O)C(C)C(O)CCC(C)C(O)CC2(O)OC(CC(OC(=O)CC(=O)O)CC(O)CC(O)C(C)C(O)/C(C)=C/CCC1C)CC(O)C2O` (configuration not stated), in assay [1], the Potency result is “inactive”. Further, in assay [2], the Potency was 3.88 µM (active).

In the case of `CCOC(=O)C(CCc1ccccc1)NC(C)C(=O)N1C(=O)N(C)CC1C(=O)O` (configuration not stated), the Potency result in assay [1] and in assay [2] was “inactive” throughout.

Consider `C[C@@]12C[C@]3(O)O[C@H](O1)[C@]1(COC(=O)c4ccccc4)[C@H]3C[C@@]12O[C@@H]1O[C@H](CO)[C@@H](O)[C@H](O)[C@H]1O`, for which the Potency result in assay [1] and in assay [2] was “inactive” in each case.

As to `CC1=C(C(=O)OCc2ccccc2)C(c2ccc(-c3ccccc3)cc2)NC(=O)N1CCCCCC(=O)O` (configuration not stated), the Potency result in assay [1] and in assay [2] was “inactive” each time.

As for `COc1ccc2nc(S(=O)(=O)Cc3ncc(C)c(OC)c3C)[nH]c2c1`, the Potency result in assay [1] and in assay [2] was “inactive” in each case.

As to `O=C(/C=C/c1ccccc1)OC[C@]12O[C@H]1[C@@H](O)[C@@H]1C=CO[C@@H](O[C@@H]3O[C@H](CO)[C@@H](O)[C@H](O)[C@H]3O)[C@@H]12`, the Potency result in assay [1] and in assay [2] was “inactive” in each case.

On to `C=C1CCC[C@]2(C)CC[C@@H](C(=C)C(=O)O)[C@H](O)[C@@H]12`, for which the Potency result in assay [1] and in assay [2] was “inactive” throughout.

For `C=C1C[C@]23C[C@H]1[C@@H](O)C[C@H]2[C@@]12C=C[C@H](O)[C@@](C)(C(=O)O1)[C@H]2[C@@H]3C(=O)O`, the Potency result in assay [1] and in assay [2] was “inactive” each time.

`C/C=C/c1ccc(O[C@@H]2O[C@H](CO)[C@@H](O)[C@H](O)[C@H]2O)c(OC)c1`: the Potency entry in assay [1] and in assay [2] was “inactive” each time.
